Reference: PubChem BioAssay
Measured potencies and affinities stand elsewhere. Inconclusive results are not listed. Activity calls are given as the source filed them.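 The calls were made as follows, unless noted: active = a fitted half-maximal concentration no higher than twice the top valid tested dose, with signal falling as cells die; inconclusive = flat curve between -70% and -30%, or poor fit; inactive = the rest, including signal rising instead of falling.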

What was measured:
[1] = Cryptococcus neoformans growth inhibition, dose response, Alamar Blue, cherry-picks (AID 686998;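 active = falling signal with fitted half-maximal potency no higher than twice the top valid tested dose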)
[2] = inducers of Cryptococcus neoformans cell lysis, dose response, AK release luminescence, cherry-picks (AID 687000;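 active = fitted dose curve reaches 40% lysis signal rise at or below the highest valid concentration tested for that sample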;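 also: luminescent detection of adenylate kinase leaking from lysed yeast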)
[3] = HepG2 cell cytotoxicity, dose response, cytotoxicity control, cherry-picks, set 2 (AID 687002;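 active = a dose-response fit showing signal loss, with half-maximal concentration no higher than twice the top tested dose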)
[4] = HeLa cell cytotoxicity, dose response, cytotoxicity control, ATP luminescence, cherry-pick samples (AID 687004)

Measured: outcome

CCC(C)(C(=O)NC1CCCC1)N(C(C)=O)c1ccc(C)cc1 (stereo unspecified)
inactive: all assays above

CC1=C(C(=O)OCc2ccccc2)C(c2ccccc2)NC(=O)N1 (stereo unspecified)
inactive: all assays above

Cc1noc(C)c1S(=O)(=O)N(C)C[C@@H]1Oc2c(NC(=O)c3cnccn3)cccc2C(=O)N([C@@H](C)CO)C[C@@H]1C
inactive: all assays above

CN1C(=O)c2cc(NS(C)(=O)=O)ccc2OC[C@@H]2O[C@@H](CC(=O)O)CC[C@@H]21
inactive: all assays above

CCCC(=O)N1CCCC1(C)C(=O)Nc1cc(C)ccc1C (stereo unspecified)
inactive: all assays above

C[C@H]1CN([C@@H](C)CO)C(=O)c2cccc(NS(C)(=O)=O)c2O[C@H]1CN(C)C(=O)Nc1ccc2c(c1)OCO2
inactive: all assays above

CC(=O)N1CCN(c2ccc(NC(=S)NC(=O)c3ccc(C)c([N+](=O)[O-])c3)cc2)CC1
inactive: all assays above

C[C@@H]1CN([C@@H](C)CO)S(=O)(=O)c2ccc(C#Cc3ccc(F)cc3)cc2O[C@H]1CN(C)C(=O)NC1CCCC1
inactive: all assays above

CCCCN1CCCCC1C(=O)Nc1c(C)cccc1C (stereo unspecified)
inactive: all assays above

O=C(O)C[C@@H]1CC[C@@H]2[C@H](COC[C@H](O)CN2S(=O)(=O)c2ccc(F)cc2)O1
inactive: all assays above

Cc1noc(C)c1S(=O)(=O)Nc1ccc2c(c1)CC(=O)N([C@@H](C)CO)C[C@H](C)[C@@H](CN(C)S(=O)(=O)c1cn(C)cn1)O2
inactive: all assays above

CCNC(=O)Nc1ccc2c(c1)C(=O)N(C)[C@@H]1CC[C@H](CC(=O)N[C@@H](C)c3ccccc3)O[C@@H]1CO2
inactive: all assays above

COc1cccc(S(=O)(=O)Nc2ccc3c(c2)[C@H]2C[C@H](CC(=O)NCc4cccc(F)c4)O[C@@H](CO)[C@H]2O3)c1
inactive: all assays above

C[C@H](CO)N1C[C@H](C)[C@H](CN(C)Cc2cccnc2)Oc2ncc(C#CC3(O)CCCC3)cc2C1=O
inactive: all assays above

C[C@@H]1CN([C@@H](C)CO)C(=O)Cc2cc(NC(=O)Nc3cccc4ccccc34)ccc2O[C@@H]1CN(C)Cc1ccc(C(=O)O)cc1
inactive: all assays above

O=C([C@@H]1[C@@H](CO)[C@@H]2Cn3c(cccc3=O)[C@H]1N2Cc1cccc(Cl)c1)N1CCOCC1
inactive: all assays above

C/C=C/c1ccc([C@@H]2[C@@H](CO)N3CCCCN(C(=O)Nc4ccc(OC)cc4)C[C@H]23)cc1
inactive: all assays above

CN1C(=O)c2cc(NS(=O)(=O)c3cccc(F)c3)ccc2OC[C@@H]2O[C@@H](CC(=O)O)CC[C@H]21
inactive: all assays above

CC(C)(C)SCCNC(=O)CN(c1ccccc1)S(=O)(=O)c1ccc(F)cc1
inactive: all assays above

C[C@@H]1CN([C@@H](C)CO)C(=O)CCCn2cc(nn2)CO[C@@H]1CN(C)Cc1ccc2c(c1)OCO2
inactive: all assays above

CCCC(=O)Nc1ccc2c(c1)OC[C@@H](C)N(Cc1cncnc1)C[C@@H](C)[C@@H](OC)CN(C)C2=O
inactive: all assays above

C[C@@H]1CN([C@@H](C)CO)C(=O)c2cc(NC(=O)Nc3ccc4c(c3)OCO4)ccc2O[C@H]1CN(C)Cc1ccc(Oc2ccccc2)cc1
inactive: all assays above

COc1ccccc1-c1ccc([C@H]2[C@@H](C#N)N(C(=O)C3CC3)[C@@H]2CO)cc1
inactive: all assays above

C[C@@H]1CN([C@@H](C)CO)C(=O)c2cc(NC(=O)CCN3CCOCC3)ccc2O[C@@H]1CN(C)Cc1ccc(C(=O)O)cc1
inactive: all assays above

C/C=C/c1cnc2c(c1)C(=O)N([C@@H](C)CO)C[C@@H](C)[C@@H](CN(C)C(=O)C1CCCCC1)O2
inactive: all assays above

CC(=O)N1[C@@H]2c3ccc(-c4ccccc4)c(=O)n3C[C@H]1[C@H](CO)[C@H]2C(=O)Nc1ccccc1
inactive: all assays above

CO[C@H]1CN(C)C(=O)c2ccc(NC(=O)C3CC3)cc2OC[C@@H](C)N(Cc2ccc(F)cc2)C[C@@H]1C
inactive: all assays above

CC(C)NC(=O)NCC[C@@H]1CC[C@@H](NC(=O)CN(C)C)[C@@H](CO)O1
inactive: all assays above

C[C@H](CO)N1C[C@H](C)[C@@H](CN(C)C(=O)C2CCOCC2)Oc2ncc(C#CCc3ccccc3)cc2C1=O
inactive: all assays above

CC(C)(C)C(=O)N1CCCC1C(=O)Nc1ccccc1 (stereo unspecified)
inactive: all assays above

C[C@@H]1CCCCO[C@H](CN(C)Cc2ccncc2)[C@@H](C)CN([C@@H](C)CO)C(=O)c2cc(NC(=O)Nc3ccccc3)ccc2O1
inactive: all assays above

CCS(=O)(=O)NCC[C@@H]1CC[C@@H](NS(=O)(=O)c2cccc(F)c2)[C@@H](CO)O1
inactive: all assays above

Cc1ccc(C)c(NC(=O)C2(C)CCCN2C(=O)C(C)C)c1 (stereo unspecified)
inactive: all assays above

CCC(=O)N1C[C@H](O)COC[C@@H]2O[C@@H](CC(=O)NCc3ccccc3Cl)CC[C@H]21
inactive: all assays above

CCCNC(=O)N(C)C[C@H]1Oc2ncc(C#CC3CCCCC3)cc2C(=O)N([C@@H](C)CO)C[C@@H]1C
inactive: all assays above

O=C(NC1CCCC1)N1CCCCN2[C@H](CO)[C@@H](c3ccc(-c4cncnc4)cc3)[C@H]2C1
inactive: all assays above

O=C(Cc1cccs1)N1CCN(c2cccc(Cl)c2)CC1
inactive: all assays above

CCC(=O)N1[C@@H]2c3cccc(=O)n3C[C@H]1[C@H](CO)[C@H]2C(=O)NCc1ccccc1
inactive: all assays above

O=C(NC[C@@H]1[C@H](c2ccccc2)[C@@H](CO)N1C(=O)Cc1cccnc1)C1CCC1
inactive: all assays above

C[C@H]1CN([C@@H](C)CO)C(=O)Cc2cc(NC(=O)Nc3cccc4ccccc34)ccc2O[C@H]1CN(C)S(=O)(=O)c1cccs1
inactive: all assays above

C[C@H]1CCCCO[C@@H](CN(C)C(=O)c2ccccc2)[C@@H](C)CN([C@@H](C)CO)C(=O)c2cc(NC(=O)c3ccncc3)ccc2O1
inactive: all assays above

Cc1noc(C)c1NC(=O)Nc1ccc2c(c1)C(=O)N([C@H](C)CO)C[C@H](C)[C@H](CN(C)CC1CCCCC1)O2
inactive: all assays above

C[C@@H]1CN([C@@H](C)CO)C(=O)c2cc(N(C)C)ccc2O[C@@H]1CN(C)C(=O)Nc1ccc(C(F)(F)F)cc1
inactive: all assays above

C[C@@H]1CN([C@H](C)CO)C(=O)c2cc(NC(=O)Nc3cccc4ccccc34)ccc2O[C@H]1CN(C)C(=O)Nc1ccc(C(F)(F)F)cc1
inactive: all assays above

O=C(Nc1ccc(F)cc1)N1C[C@H]2[C@@H](c3ccccc31)[C@@H](CO)N2Cc1cocn1
inactive: all assays above

COc1ccc(NC(=O)Nc2ccc3c(c2)C(=O)N([C@H](C)CO)C[C@@H](C)[C@@H](CN(C)C(=O)CCC(F)(F)F)OCCCC[C@H](C)O3)cc1
inactive: all assays above

CCCNC(=O)[C@@H]1[C@@H](CO)[C@@H]2Cn3c(cccc3=O)[C@H]1N2C(=O)Nc1cc(F)ccc1F
inactive: all assays above

O=C(NC1CCCC1)N1CCCCN2[C@H](CO)[C@H](c3ccc(-c4cncnc4)cc3)[C@@H]2C1
inactive: all assays above

C[C@H](CO)N1C[C@H](C)[C@@H](CN(C)S(=O)(=O)c2ccc(Cl)cc2)Oc2c(NS(=O)(=O)c3ccc(F)cc3)cccc2C1=O
inactive: all assays above

CC(C)NC(=O)Nc1ccc2c(c1)CC(=O)N([C@H](C)CO)C[C@@H](C)[C@H](CN(C)Cc1ccc3c(c1)OCO3)O2
inactive: all assays above

C[C@@H]1CN([C@@H](C)CO)C(=O)c2cc(-c3ccc(C#N)cc3)cnc2O[C@@H]1CN(C)C(=O)Nc1ccc(F)cc1
inactive: all assays above

Cc1noc(C)c1NC(=O)Nc1ccc2c(c1)C(=O)N([C@H](C)CO)C[C@@H](C)[C@H](CN(C)S(C)(=O)=O)OCCCC[C@@H](C)O2
inactive: all assays above

CO[C@H]1CN(C)C(=O)c2cc(NC(=O)c3ccc4c(c3)OCO4)ccc2OC[C@@H](C)N(CC2CC2)C[C@H]1C
inactive: all assays above

C[C@H]1CN([C@@H](C)CO)C(=O)c2cc(NC(=O)CCN3CCOCC3)ccc2O[C@@H]1CN(C)Cc1ccc(C(=O)O)cc1
inactive: all assays above
